Screening data deposited in PubChem BioAssay by National Center for Advancing Translational Sciences (NCATS).
An excerpt weighted towards active compounds, which were near 7.4% of everything screened.
NPC1 promoter act: activates the NPC1 promoter; Huh7 NPC1 promoter luciferase reporter, 24 h; Potency, µM (series often up to 9.22 µM), for the others: top-dose activation, most hits filed as activators; 2.4% of 320,000 active; AID 485313; further: % of control where 0% means no effect; nearly all actives have a fitted effect of over 60% in size
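In 1536-well qHTS, Huh7 cells harboring an NPC1 promoter–luciferase construct received compound for 24 h; activation was quantified by luminescence following luciferase reagent addition.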
FLuc counter: firefly luciferase modulation, counter-screen for miR-21 project. P08659. purified FLuc, Km substrates, luminescence inhibition. Potency, µM (top dose mostly 57.5 µM), inactives show at the top dose activity change, negative = inhibition, actives largely listed as inhibitors. 6.9% of 360,000 active. AID 588342;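 further: plate controls were vehicle for no effect and reference inhibitor for full effect; nearly all actives have a fitted effect of over 55% in size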
Target sequence (P08659 whole entry, looked up): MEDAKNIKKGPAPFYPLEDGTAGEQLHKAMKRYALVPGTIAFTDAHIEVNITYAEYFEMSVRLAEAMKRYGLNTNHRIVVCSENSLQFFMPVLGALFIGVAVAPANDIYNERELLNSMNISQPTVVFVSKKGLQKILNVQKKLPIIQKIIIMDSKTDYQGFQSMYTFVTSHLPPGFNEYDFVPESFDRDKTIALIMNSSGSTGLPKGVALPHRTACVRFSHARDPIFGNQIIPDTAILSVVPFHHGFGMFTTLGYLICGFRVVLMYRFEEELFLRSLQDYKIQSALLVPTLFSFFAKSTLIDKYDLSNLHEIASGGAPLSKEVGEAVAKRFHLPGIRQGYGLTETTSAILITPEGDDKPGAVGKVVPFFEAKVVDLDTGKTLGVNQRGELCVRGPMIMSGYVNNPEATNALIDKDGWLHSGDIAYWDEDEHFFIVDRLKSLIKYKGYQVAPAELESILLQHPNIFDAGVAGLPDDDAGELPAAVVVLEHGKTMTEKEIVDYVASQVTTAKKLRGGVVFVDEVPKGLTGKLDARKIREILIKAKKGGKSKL
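Biochemical qHTS of compounds, final roughly 60 µM downward over six points, against 10 nM purified firefly luciferase using Km concentrations of substrates (10 uM D-luciferin, 10 uM ATP) in Tris acetate pH 7.5 buffer; luminescence output.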
Rab9 promoter act: activators of Rab9 promoter. Huh7 Rab9 promoter-luciferase reporter, luminescence, 24 h. Potency, µM (series often up to 9.22 µM), inactives show top-dose activation, negative = inhibition, usual class: activators. 2.8% of 320,000 active; further: % of control where 0% means no effect; nearly all actives have a fitted effect of over 60% in size
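Stable Rab9-luc Huh7, 1500 cells/well, 2 h settle; cmpd in DMSO, 24 h, 37 °C/5% CO2; luciferase reagent 10 min RT; luminescence.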
ELG1 genotox: genotoxicity induction in ELG1-luciferase HEK293T cells. HEK293T ELG1-luciferase reporter, luminescence, 16 h. Potency, µM (highest dose often 46 µM), inactives show top-dose activity change, positive = activation, hits mostly activators. 1.3% of 330,000 active. AID 504466; further: % of control where 0% means no effect; nearly all actives have a fitted effect of over 60% in size
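HEK293T cells expressing luciferase-tagged ELG1 were exposed to compound or DMSO vehicle for 16 hr at 37 °C and 5% CO2. Luciferase activity was then measured with ONE-Glo after 30 min at room temperature.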
SMN2 splice up: increases expression of the SMN2 splice variant. HEK293 SMN2-luciferase splicing reporter, luminescence, 30-36 h. Potency, µM (titrated, usually from 46.1 µM), inactives show at the top dose activity change, positive = activation, most hits filed as activators. 2.8% of 210,000 active; further: % of control where 0% means no effect; nearly all actives have a fitted effect of over 55% in size
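HEK293 cells carry an SMN2 minigene-luciferase reporter in which exon 7 inclusion puts luciferase in frame. Cells were seeded at 2000 cells/well, attached for 10-12 hours, then exposed to compounds for 30-36 hours at 37C before ONE-Glo luminescence.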
* hit, by the source's call; ? = inconclusive; / = no result given; [ ] = another dose, or the depositor's remark. The call rests on the fitted dose curve; in most records, active means well fitted curve in the direction sought with a large enough effect; inconclusive means small, poorly fitted or top-dose-only effect, or another doubt; inactive means no such curve, though single readings can be large; an effect the other way counts as inactive or inconclusive. Potency means the concentration at half of the fitted maximal effect.

SMILES	NPC1 promoter act	FLuc counter	Rab9 promoter act	ELG1 genotox	SMN2 splice up
Cc1cc(N/N=C/c2ccccc2)nc(N)n1	27.5%	16.9µM*	27.4%	?	/
COc1ccc2c(c1)c(=O)c(C(=O)c1ccc(Cl)cc1)cn2CC(=O)Nc1ccc2c(c1)OCCO2	/	2.1%	/	/	-5.4%
CCOC(=O)C1CCN(C(=O)CCc2c(C)nc3cc(-c4ccccc4)nn3c2C)CC1	-3.6%	?	3.4%	-3.7%	-16.9%
CC1(C)OC(=O)N(c2ccccc2)C12C=Cc1c(ccc3ccccc13)O2 (stereo not drawn)	1.0%	3.0%	-6.9%	-6.4%	-30.5%
CC(C)c1ccc(NC(=O)COc2ccccc2)cc1	?	16.9µM*	?	?	/
Cc1ccc(S(=O)(=O)N2CCOCC2)cc1C(=O)OCC(=O)N1c2ccccc2NC(=O)C1(C)C	-4.9%	6.4%	2.8%	1.0%	14.9%
S=C(NCc1ccccc1)NNc1nc2ccccc2[nH]1	-0.8%	?	-0.7%	-8.7%	-9.3%
O=C(Nc1cccc(Cl)c1)C1CCCN(C2=NS(=O)(=O)c3ccccc32)C1 (stereo not drawn)	-5.3%	2.3%	-2.7%	1.7%	/
Clc1ccc(-c2csc(Nc3ccccc3)[n+]2Cc2ccco2)c(Cl)c1	?	12µM*	2.82µM*	10.5%	-47.4%
CC(C)C(=O)Nc1cccc(C(=O)Nc2nnc(C(F)(F)F)s2)c1	/	16.9µM*	/	/	13.7%
O=C(Nc1nccs1)c1ccccn1	?	?	3.16µM*	?	?
Cc1nnsc1C(=O)Nc1ccc(S(=O)(=O)N2CCC(C)CC2)cc1	-10.9%	1.6%	-18.2%	2.9%	/
O=C(CSc1nnc(NC(=O)c2ccccc2Cl)s1)NC1CC1	?	12µM*	4.47µM*	16.9%	/
O=C(Nc1sc2c(c1C(=O)O)CCC2)c1cccs1	16.5%	16.9µM*	28.4%	7.7%	?
COc1ccc(NC(=O)/C=C/c2cccc(F)c2)cn1	2µM*	7.57µM*	2.24µM*	?	11.2µM*
Cc1ccc(C(=O)O)cc1NC(=S)NC(=O)c1ccc(COc2ccccc2)cc1	2.0%	12µM*	6.7%	1.2%	/
Clc1ccc2nc(-c3ccc(N4CCOCC4)cc3)c(Nc3ccccc3)n2c1	/	?	/	/	2.1%
COc1ccc(C(=O)Cn2c(=N)n(C)c3ccccc32)cc1	26.3%	8.49µM*	?	?	/
O=C1NN(c2ccc(Br)cc2)C(=O)/C1=C\c1ccc(O)cc1O	7.3%	?	4.2%	-3.2%	/
COc1ccc(NC(=S)N2CCC(c3nc4ccc(Cl)cc4[nH]3)CC2)c(OC)c1	-4.6%	-7.4%	-2.0%	-5.3%	-6.0%
CCC(=O)Nc1cccc(-c2cnc3ccccc3n2)c1	?	19µM*	?	?	18.8%
COCCn1c(-c2ccc(OC)cc2)nc2ccccc21	1.3%	19µM*	1.5%	-1.6%	3.6%
O=[N+]([O-])c1ccccc1-c1ccc(C(=S)N2CCCCC2)o1	2µM*	8.49µM*	3.16µM*	?	/
CC(=O)c1ccc(NC(=O)c2cnsn2)cc1	2µM*	12µM*	1µM*	?	/
CCOc1ccccc1NC(=O)Nc1cccc(NC(C)=O)c1	0.2%	-14.6%	-5.1%	-1.2%	/
SMILES	NPC1 promoter act	FLuc counter	Rab9 promoter act	ELG1 genotox	SMN2 splice up
Cc1ccc(-c2nnc(SCc3cccc(C#N)c3)o2)cc1	/	?	/	/	-9.9%
COc1cccc(C(=O)Nc2c[nH]c(=O)[nH]c2=O)c1	-2.1%	-2.1%	-0.4%	2.4%	/
CCCCCCC(=O)c1c(C)[nH]c(C(=O)OCC)c1C	25.9%	?	27.3%	14.1µM*	?
CCOc1ccccc1N1CCN(S(=O)(=O)c2cc(C)ccc2OC)CC1	?	16.9µM*	2.51µM*	?	/
COc1ccc(CCn2nnnc2C2(c3ccc(C)cc3)CC2)cc1	-1.9%[46.1 µM]	/	-11.2%[46.1 µM]	/	/
CCC(N=c1cc(-c2ccc(OC)cc2)oc2ccc(C)cc12)C(=O)O (stereo not drawn)	?	3.01µM*	9.0%	?	?
O=C(OCC(=O)N1CCCc2ccccc21)c1cccc(S(=O)(=O)N2CCc3ccccc32)c1	1.0%	5.1%	-5.3%	-2.3%	-16.5%
Nc1c(C(=O)Nc2ccc3c(c2)OCCO3)nnn1Cc1cccc(Cl)c1	?	?	?	11.6%	/
Cc1cc(C)cc(NC(=O)c2oc3ccc4c(c3c2C)C(=O)CC(C)(C)O4)c1	/	0.757µM*	/	/	/
CCN(CC)CCN(C(=O)c1ccc(CN2CCCCC2)o1)C(C(=O)NC1CCCCC1)c1ccc(F)cc1 (stereo not drawn)	-3.6%	-1.8%	0.9%	1.9%	/
CC(=NC1CCCCC1)C1=C(O)c2ccccc2C1=O	2.82µM*	3.38µM*	2.82µM*	?	15.8µM*
C(=C\c1nc(-c2ccncc2)no1)/c1ccccc1	-2.6%	-1.8%	-13.6%	-0.8%	/
CC(C)Oc1ccc(C(=O)NCCc2csc(-c3cccc(F)c3)n2)cc1	/	23.9µM*	/	/	/
Cc1cccc(-c2cc3nc(C)cc(NCCCn4ccnc4)n3n2)c1	1.7%	15.1µM*	-7.6%	?	-12.7%
COc1cc(NC(=O)/C=C/c2ccccc2[N+](=O)[O-])cc(OC)c1	17.1%	21.3µM*	25.3%	0.0%	?
O=C(O)c1cccc(CSc2nnc(-c3ccc(Cl)cc3)o2)c1	-0.5%	19µM*	-0.6%	16.9%	/
Cc1oc(-c2ccccc2)cc1C(=O)Nc1cccc(C(=O)O)c1	14.3%	?	18.8%	?	/
COc1cc(OC)cc(C(=O)N2CCN(C(=O)COc3ccc4ccccc4c3)CC2)c1	8.6%	5.36µM*	2.7%	0.9%	-12.4%
COc1ccc(CCNC(=O)c2ccc3c(c2)N(Cc2ccc(F)cc2)C(=O)CS3)cc1OC	/	-3.9%	/	/	/
CC(C)(C)NC(=S)N/N=C/c1cccnc1	-5.6%	-0.9%	-7.8%	0.7%	/
COc1ccccc1NC(=O)C1=C(C)Nc2nc(SCc3ccccc3)nn2C1c1ccccn1 (stereo not drawn)	/	-5.9%	/	/	-12.0%
CCCCN(C)CCNC(=O)C1CCN(c2nc3ccc(CC)cc3s2)CC1	/	12µM*	/	/	10.3%
Cc1cnc(C(=O)NC2CCSc3ccccc32)cn1 (stereo not drawn)	-4.9%	-2.3%	2.8%	8.6%	/
COc1ccccc1OCC(=O)Nc1cccc(N(C)S(C)(=O)=O)c1	12.5%	16.9µM*	0.0%	2.4%	14.1%
Cc1cccn2c(=O)nc(SCC(=O)c3ccccc3)nc12	17.4%	-1.9%	18.1%	20.6µM*	/
O=C(CSc1ccc(-c2ccccn2)nn1)c1ccccc1	22.7%	?	?	?	-24.4%
O=C(O)c1cccc(N/N=C/c2cccc3ccccc23)c1	0.1µM*	0.0757µM*	?	?	/
NC(=O)Nc1ccc(C(=O)OCC(=O)Nc2ccc(Cl)cn2)cc1	0.2%	0.6%	-1.1%	-1.7%	/
Cc1cccc(Cn2c(SCc3ccc(C(=O)NCc4ccccc4)cc3)nc3cccnc32)c1	/	2.1%	/	/	/
CCN(Cc1cccs1)C(=O)CN1C(=O)NC2(CCCc3ccccc32)C1=O (stereo not drawn)	-0.8%	0.0%	-0.2%	0.8%	/
